Assay outcomes (PubChem BioAssay)
The list is not random: actives were taken first. Their share in the collection is about 1.1%.
GPT2 inh = Primary qHTS assay for inhibitors of Glutamate pyruvate transaminase 2 (GPT2). 100,000 compounds, 0.25% hits. Recombinant GPT2, coupled pyruvate oxidase/HRP Amplex Red fluorescence. Alanine aminotransferase 2 (Homo sapiens), Q8TD30. Potency, µM (doses to about 57.7 µM), for the others: top-dose activity change, negative = inhibition, hits mostly inhibitors; further: potency means the concentration at half of the fitted maximal effect; nearly all actives have a fitted effect of over 60% in size
Target sequence (Q8TD30 whole entry, looked up): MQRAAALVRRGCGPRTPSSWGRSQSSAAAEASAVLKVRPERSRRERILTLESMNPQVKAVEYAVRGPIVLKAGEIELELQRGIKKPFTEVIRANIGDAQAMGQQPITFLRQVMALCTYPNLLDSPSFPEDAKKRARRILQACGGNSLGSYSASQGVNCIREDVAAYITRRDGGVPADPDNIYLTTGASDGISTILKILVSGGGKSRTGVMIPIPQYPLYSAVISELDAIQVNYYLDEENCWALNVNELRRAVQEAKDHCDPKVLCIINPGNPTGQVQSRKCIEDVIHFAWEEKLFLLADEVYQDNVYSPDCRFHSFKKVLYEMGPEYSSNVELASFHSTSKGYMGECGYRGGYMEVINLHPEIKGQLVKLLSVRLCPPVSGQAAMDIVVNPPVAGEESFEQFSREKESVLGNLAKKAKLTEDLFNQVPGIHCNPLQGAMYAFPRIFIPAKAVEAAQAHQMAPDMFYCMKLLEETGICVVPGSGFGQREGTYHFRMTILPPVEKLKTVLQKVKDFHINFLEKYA
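Recombinant GPT2 (10ng/uL) with 250uM a-KG and 2mM L-alanine, 30 min at room temperature, in HEPES pH 7.5 buffer. Pyruvate detected by pyruvate oxidase/HRP/Amplex Red fluorescence after 30 min in the dark; AOA (50uM) as positive control.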
HEK293 viab = GF-AFC viability counterscreen for inhibitors of alpha-synuclein gene (SNCA) expression | HEK-293-SNCA-luc viability, GF-AFC fluorescence, 24 h | Potency, µM (top dose mostly 57.1 µM), for the others: at the highest dose activity change, negative = cytotoxicity, actives largely listed as cytotoxic | 150,000 compounds, 0.12% hits;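 further: potency means the concentration at half of the fitted maximal effect; 0% = DMSO-treated cells and -100% = medium-only wells without cells; nearly all actives have a fitted effect of over 30% in size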
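Cytotoxicity counterscreen: after 24 h compound treatment of genome-edited SNCA-luciferase HEK-293 cells, live-cell protease substrate GF-AFC read by fluorescence after 30 min; activity scaled between DMSO (0%) and medium-only (-100%), curves Hill-fitted.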
SNCA expr inhib = Primary qHTS assay for inhibitors of alpha-synuclein gene (SNCA) expression; Potency, µM (series often up to 57.2 µM), without a hit: at the top dose activity change, negative = inhibition, usual class: inhibitors; AID 1671194, 2021; 140,000 compounds, 0.17% hits; HEK-293 SNCA-luciferase knock-in, luminescence, 24 h;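 further: potency means the concentration at half of the fitted maximal effect; plate controls were DMSO cells for no effect and cell-free wells for full effect; nearly all actives have a fitted effect of over 45% in size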
IP6K1 inh = Primary qHTS assay for small molecule inhibitors of Inositol hexaphosphate kinase 1 (IP6K1); Inositol hexakisphosphate kinase 1 (Homo sapiens), Q92551; IP6K1 kinase, ADP-Glo luminescence, 2 h; active compounds read low; activity change, % (series mostly up to about 58 µM); 140,000 compounds, 0.81% hits; in the data active means activity change below about -25%
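ADP-Glo luminescence measures ADP made by human IP6K1 during a 2 h RT reaction with ATP/IP6 (mix at 1.3 mM/130 uM); top library doses 57.5 and 19.1 uM final.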
Active calls of the source: *; i = inactive; ? = inconclusive; · = not tested or not shown; ! = a repeat was not active; [ ] = another dose, or the depositor's remark. Unless noted, the call rests on the fitted dose curve; in most records, active means well fitted curve in the direction sought with a large enough effect; inconclusive means small, poorly fitted or top-dose-only effect, or another doubt; inactive means no such curve, though single readings can be large; an effect the other way counts as inactive or inconclusive. Unless noted, on the % scale 0 is the no-effect control and ±100 the full control effect.

SMILES	GPT2 inh	HEK293 viab	SNCA expr inhib	IP6K1 inh
COc1ccc(-c2cc(C(=O)N(C)c3ccccc3)c3cnn(C)c3n2)cc1	·	·	·	0.5
COc1ccc(-c2ccc3nc(-c4ccccc4)oc3c2)c(OC)c1OC	-19.4%	13.6%	-11.2%	12.4
CC(C)N1[N]C(=C2C=c3cc(O)ccc3=N2)c2c(N)ncnc21	0.611µM*	?	-26.4%	·
Fc1ccc(-n2cc(CCCCN3CCC4(CC3)OCc3ccccc34)c3ccccc32)cc1	-3.4%	18.9µM*	·	20.7
CCN(CC)CCNC(=O)c1ccc2nc(-c3ccccc3)c(-c3ccc(CN4CCC(n5c(=O)[nH]c6ccccc65)CC4)cc3)nc2c1	3.7%	15µM*!	?	-0.8
CC(C)c1cccc(C(C)C)c1NC1=NS(=O)(=O)c2ccccc21	·	-25.0%	-2.0%	14.3
COCCC(=O)N1CC2(CCCCC2)CC1COc1ccc(OC)cc1 (stereo not given)	?	0.1%	-16.1%	18.2
O=C(c1cc2ccc3cccnc3c2[nH]1)N1CCN(c2cccc(Cl)c2)CC1	·	?	?	27.4
COc1ccc(CCNC(=O)Cc2c(C)c3c(cc(C)c4c(C)c(C)oc43)oc2=O)cc1OC	·	5.5%	23.1%	-16.3
Cc1ccccc1C(=O)N1CC(N2C(=O)c3c(c(C)nn3-c3ccccc3)C2C(C)C)C1 (stereo not given)	·	·	·	0.9
COc1ccccc1N1CCN(c2nc3c(S(=O)(=O)c4ccc(C)c(C)c4)nnn3c3ccc(Cl)cc23)CC1	·	-4.9%	-3.5%	-27.5*
CC1=C(CO)C(=O)O[C@@H]([C@@H](C)[C@H]2CC[C@H]3[C@@H]4C[C@H]5O[C@]56[C@@H](O)C=CC(=O)[C@]6(C)[C@H]4CC[C@]23C)C1	1.6%[27.3 µM]	10.3µM*	·	-7.5
CCn1cc(CN2CCN(Cc3ccccc3)CC2)ccc1=O	?	-5.3%	-2.7%	3.6
CC(=O)N1CCOc2ccc(CCC(=O)NC(C)Cn3ccc(C)n3)cc2C1 (stereo not given)	0.8%	2.1%[12.5 µM]	20µM*	17.2
OCC1(Cc2cccc(Cl)c2)CCCN(Cc2nc(-c3ccc(F)cc3)cs2)C1 (stereo not given)	?	9.7%	-4.4%	0.3
CC1CCCN(C(=O)c2cc3ccc4cccnc4c3[nH]2)C1 (stereo not given)	·	?	2.24µM*	-5.2
Cc1[nH]nc2ccc(-c3cncc(OC[C@@H](N)Cc4ccccc4)c3)cc12	-25.6%	9.47µM*!	0.171µM*	-6.1
O=C(O)CCc1nc2ccccc2[nH]1	i	?	20.5%[25.6 µM]	-17.3
COc1ccc(NC2CCCN(C(=O)c3cc(C(C)=O)n[nH]3)C2)cc1OC (stereo not given)	?	-1.3%	8.4%	-4.4
CCOc1ccc(/C=C/c2nc3ccccc3n2S(=O)(=O)c2cccc(Cl)c2)cc1	·	-10.3%	-94.2%	-31.1*
O=C(NCc1ccc(F)cc1)C1CCN(Cc2ccccc2-c2ccccc2F)CC1	·	·	·	14.3
Cc1cccc(-n2ncc3c(N4CCCC(C)C4)ncnc32)c1 (stereo not given)	·	5.4%	3.98µM*	-6.0
CN[C@@H]1C[C@H]2O[C@@](C)([C@H]1OC)n1c3ccccc3c3c4c(c5c6ccccc6n2c5c31)C(=O)N[C@H]4O	i	?	4.29µM*	·
CCOc1ccc(-n2cc(-c3ccccc3)c3c(NC4CCCCC4)ncnc32)cc1	·	2.9%	6.6%	6.0
CCNc1nc2c(s1)C(c1cccnc1)CC(=O)N2 (stereo not given)	?	-1.9%	22.5%	-46.1*
SMILES	GPT2 inh	HEK293 viab	SNCA expr inhib	IP6K1 inh
CN(C)CCn1nnnc1SCC1=C(C(=O)O)N2C(=O)[C@@H](NC(=O)Cc3csc(N)n3)[C@H]2SC1	17.8µM*	-20.1%[23.9 µM]	-24.5%[25.6 µM]	-7.9
CC(C)C[C@H](NC(=O)[C@@H](NC(=O)c1cccc(-c2ccccc2)n1)[C@@H](C)O)B(O)O	i	0.0474µM*!	0.0607µM*	15.0
COc1cccc2c1C(=O)c1c(O)c3c(c(O)c1C2=O)C[C@@](O)(C(C)=O)C[C@H]3O[C@H]1C[C@H](N)[C@H](O)[C@H](C)O1	i	?	0.241µM*	·
O=C(c1ccncc1)N1CCc2nc3cc(-c4ccccc4Cl)[nH]n3c(=O)c2C1	i	-7.2%	7.94µM*	4.8
CCOC(=O)C1CCCN(C(=O)c2ccc3nc(-c4ccncc4)oc3c2)C1 (stereo not given)	-1.9%	6.9%	-4.9%	2.5
CN(C)C(=O)c1cc(-c2ccccc2F)cc2c1OCCN2Cc1cccnc1	?	-12.8%[87.6 µM]	?	-18.5
C[C@@]1(C(=O)Nc2ccc(F)nc2)CCCN1c1nc(Nc2cc(C3CC3)[nH]n2)c2cccn2n1	0.7%	1.89µM*!	-12.8%	-1.5
CC(C)C[C@H](NC(=O)[C@H](Cc1ccccc1)NC(=O)c1cnccn1)B(O)O	i	?	0.0482µM*	12.5
CC(C)CC(=O)OC[C@H]1O[C@@](COC(=O)CC(C)C)(O[C@H]2O[C@H](CO)[C@@H](O)[C@H](O)[C@H]2OC(=O)CC(C)C)[C@@H](OC(=O)CC(C)C)[C@@H]1O	0.8%[17.1 µM]	-12.9%[23.9 µM]	·	-1.2
CC(=O)c1cccc(S(=O)(=O)NCCc2csc3nc(-c4ccc(F)cc4)nn23)c1	·	31.6µM*	-12.4%	5.0
Cn1ncc2c(C(=O)NCC3CC3)cc(-c3ccccc3C(F)(F)F)nc21	·	·	·	9.4
COc1ccc(F)cc1-c1cccc(C(=O)NCCNC(=O)c2ccccc2F)c1	i	5.9%	28.4%	5.7
Fc1ccc(C(c2ccc(F)cc2)N2CCN(CC=Cc3ccccc3)CC2)cc1	4.32µM*	?	13.6%	·
CC(C)CC(=O)Nc1n[nH]c2c1CN(C(=O)C1CCN(C)CC1)C2(C)C	-5.6%	?	0.541µM*	5.2
COc1ccccc1C(=O)NCCNC(=O)c1cccc(-c2ncccc2C#N)c1	i	6.0%	-3.6%	11.2
Cc1ccsc1CN1CC(Oc2ccccc2C(=O)NCc2ccccc2)C1	i	?	?	-5.3
CC(C)=CCCC1(C)/C=C/C(OC(=O)C=C(C)C)C(C)(O)/C=C/C(=O)/C(CO)=C\C1 (stereo not given)	-9.8%[27.3 µM]	13µM*	·	1.6
CNc1nc2c(s1)C(c1ccc(F)c(F)c1)CC(=O)N2 (stereo not given)	?	10.0%	16.5%	-37.0*
CC1=C[C@@H](CNCc2ccccc2)[C@H](C(C)C)C[C@H]1Cc1nc2c(C)cccc2[nH]1	-2.3%[88.5 µM]	35.5µM*	?	-8.6
